This is a sample that favours compounds with a hit; in the whole collection about 1.3% have one here.
RTF Ca sens act = cardiac RTF calcium sensitization; P19429+P45379; IANBD-labeled TnC RTF fluorescence at EC20 calcium; 0% EC20 calcium, 100% full calcium; activation, % at 7.2 µM; 0.24% of 340,000 active; AID 493008;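 active means activation above the mean over all tested compounds plus 3 SD, cut at about 30% in these data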;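 further: rise in fluorescence read as greater calcium sensitivity of cardiac thin filaments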
CRFR2-BP ag = CRF-BP/CRF-R2 complex agonism; activation, % at 13.2 µM; 0.46% of 350,000 active; HEK293 CRF-R2/CRF-BP, calcium dye fluorescence (FLIPR); percent of saturating CRF peptide response; AID 588473;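 active means activation of at least 50%, plus an integration ratio under a set limit after plate pattern correction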;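 further: plate controls were neutral control wells without compound for no effect and CRF at EC100 for full effect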
CRFBP-R2 block = blocks CRF-induced signaling of the CRF-BP/CRF-R2 complex; HEK293 CRF-R2/CRF-BP, CRF-induced calcium fluorescence; 0.59% of 350,000 active; inhibition, % at 11.8 µM;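 active means inhibition of the ligand-induced calcium signal above about 50% at the single tested concentration, limit read from the data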
Cardiac RTF inh = cardiac RTF calcium desensitization | inhibition, % at 7.15 µM | IANBD-labeled cardiac RTF, Ca2+ fluorescence | AID 493244 | P19429+P45379 | 0.12% of 340,000 active;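 active means inhibition above the mean inhibition of all tested compounds plus 3 SD, cut at about 17% in these data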;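 further: assay run at fixed EC70 calcium of 1.6 mM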
An asterisk follows results filed as active; i = inactive; . = no result shown.

SMILES	RTF Ca sens act	CRFR2-BP ag	CRFBP-R2 block	Cardiac RTF inh
CC1(c2ccc(OC(F)F)cc2)NC(=O)N(/N=C/c2c(O)ccc3ccccc23)C1=O (stereo not given)	9	87*	-122	-10
CCOc1ccccc1N1CC(C(=O)N(CC)CC(=O)Nc2ccc3c(c2)OCCO3)CC1=O (stereo not given)	-1	-2	6	-18
CCOc1ccc(S(=O)(=O)N2CCN(C(=O)c3cccnc3)CC2)cc1	0	-1	-1	-5
CN(C(=O)c1ccc(S(=O)(=O)NC2CCCC2)cc1)C1CCCCC1	4	51*	-75	-31
CC(=O)Nc1ccc(/C(C)=N/NS(=O)(=O)c2ccccc2)cc1	-2	-1	0	-11
CN(C)Cc1c(O)ccc2cc(-c3nc4ccccc4n3C)c(=O)oc12	13	20	1	-21
CCCNC(=O)C1CC(=O)N(c2ccc(OCC)cc2)C1 (stereo not given)	-6	-4	56*	-6
Cc1ccc(C(=O)Nc2ncc([N+](=O)[O-])s2)cc1	3	58*	19	-8
O=C(O)CCNc1nc(-c2ccccc2)c2cc(Br)ccc2n1	-2	96*	-25	-7
Cc1ccsc1C1C=C(c2cccc(Br)c2)Nc2ncnn21 (stereo not given)	46*	30	-16	-58
COc1ccc2c(c1)c(C(=O)N1CCN(C)CC1)c(C)n2-c1ccccc1	-3	-1	0	5
Clc1ccccc1OCc1nc(-c2ccc(Br)o2)no1	5	4	14	-8
CCN(C[C@H]1N[C@@](CC)(C(=O)OC)[C@H]2C(=O)N(C)C(=O)[C@@H]12)S(=O)(=O)c1ccc(F)cc1	-2	1	-9	1
CN(C)c1nc(NCc2ccccc2)nc(SCC(=O)Nc2ccccc2Cl)n1	5	0	58*	-6
COc1ccc(C(=O)N2CCN(c3ccccc3)CC2)cc1S(=O)(=O)N1CCCC1	0	0	-1	-1
O=C(c1cc2nc(-c3ccc(F)cc3)cc(C(F)(F)F)n2n1)N1CCOCC1	1	0	54*	2
Cc1ccc(S(=O)(=O)N2[C@@H](c3ccc(Br)cc3)C(C(=O)O)=CC[C@H]2c2cccc(C)c2)cc1	1	-2	86*	-2
Nc1nc(SCc2ccccc2)sc1C(=O)N1CCCCC1	.	0	-20	.
CCS(=O)(=O)Nc1ccc(-c2nc3cccnc3s2)cc1	-6	89*	-15	-2
CCSc1nnc(NC(=O)c2ccc(Br)s2)s1	2	8	-8	0
Cc1cc2c(c(C#N)c1C)NC=NC2C (stereo not given)	.	3	27	.
CC(=O)C1C(c2cccc(F)c2)c2c(n[nH]c2C)CC1(C)O (stereo not given)	0	4	8	1
Cc1cc(NS(=O)(=O)c2ccc(NC(=O)C(C)Oc3cc(C)c(Cl)c(C)c3)cc2)no1 (stereo not given)	9	-1	14	-4
O=C(Nc1ccccc1C(=O)NCCCN1CCOCC1)c1cccc([N+](=O)[O-])c1	-1	4	1	9
Cc1cccc(NC(=O)CN(C)C(C)C(=O)Nc2ccc(S(=O)(=O)N3CCCC3)cc2)c1C (stereo not given)	-4	2	-5	0
SMILES	RTF Ca sens act	CRFR2-BP ag	CRFBP-R2 block	Cardiac RTF inh
Cc1ccc(/C=N/n2c(-c3cccc(Cl)c3)n[nH]c2=S)o1	.	0	83*	.
CSc1cccc(CN2CCCC(CNC(=O)c3ccco3)C2)c1 (stereo not given)	1	-1	-3	-1
CC(C)(C)C1COc2ccccc2N1C(=O)c1ccccc1Cl (stereo not given)	-1	57*	-62	-13
CCOC(=O)c1ccc(CNC(=O)Cn2nnc(-c3ccccc3)n2)o1	-5	143*	-100	13
O=C(CNC(=O)c1ccc2c(c1)OCCO2)N=Nc1c(O)[nH]c2ccccc12	-5	-1	-6	6
CC1CCc2c(C(=O)Nc3ccccn3)csc2C1 (stereo not given)	3	-1	57*	-10
COc1cc(/C=C2\SC(=S)N(NS(=O)(=O)c3ccc(C)cc3)C2=O)ccc1O	1	59*	-34	-7
O=C1c2ccc([N+](=O)[O-])cc2C(=O)N1Cc1cccnc1	7	0	-2	-2
Cc1ccc(C(=O)NC(=S)Nn2cnnc2)cc1	6	-1	-2	-1
CCCCC[C@@H]1C=C(C(=O)O)[C@H](c2cccc(C)c2)N1S(=O)(=O)c1ccc(C)cc1	-4	-2	60*	-4
O=c1oc2ccc3ccccc3c2cc1-c1nnc(-c2ccccc2)o1	-6	2	61*	-7
Cn1c2c(c(=O)n(C)c1=O)C(C(F)(F)F)(C(F)(F)F)N=C(c1ccccc1Cl)N2	9	24	-8	-14
CN1CCN(NC(=O)/C=C/c2cccc(Cl)c2)CC1	0	0	-2	-2
O=C(Nc1cccc(Cl)c1)c1cc(N=Nc2ccc([N+](=O)[O-])cc2Cl)ccc1O	-8	31	69*	1
COc1cccc(CNC(=O)CN(c2ccc(C(C)C)cc2)S(=O)(=O)c2c(C)noc2C)c1	2	2	110*	-3
COc1ccc(S(=O)(=O)N(CC(=O)O)c2ccccn2)cc1	-3	-2	2	-21
O=C(NCC1CCCO1)C1CCCN1C(=O)NC1CCCCC1 (stereo not given)	4	-4	53*	3
COc1cccc(/C=N/Nc2nc3ccccc3n3cnnc23)c1	4	-2	9	-7
CCc1cc(C(=O)NC2CCCN(Cc3ccccc3F)C2)n(C)n1 (stereo not given)	1	-1	4	-1
CCN(CC)c1ccc2cc(-c3nnc(-c4ccccc4)o3)c(=O)oc2c1	705*	192*	-155	i
COc1ccccc1N1CCN(c2ncc(C(=O)N3CCN(c4cccc(Cl)c4)CC3)c3ccccc23)CC1	.	115*	-290	.
O=C(c1ccccc1)c1ccc(O)cc1O	157*	61*	-44	-238
Cc1ccc(OCCC(=O)OCC(=O)Nc2c(C)nn(-c3ccccc3)c2C)cc1	5	0	-3	-22
O=C(c1ccc(O)cc1)c1ccc(O)cc1O	0	-1	-9	3
Cc1ccc(S(=O)(=O)N(C)c2ccccc2)cc1	-1	0	-8	0
SMILES	RTF Ca sens act	CRFR2-BP ag	CRFBP-R2 block	Cardiac RTF inh
Cc1c(C(=O)N(CCO)Cc2ccccc2)oc2c(F)cccc12	-1	0	4	-8
CC(=O)Nc1cc(C(N)=O)c(Cl)cc1Cl	-1	-1	72*	0
Cc1cc(C(N)=O)nn1-c1c(Cl)cc(Cl)cc1Cl	1	0	-10	-4
O=c1c2ccccc2nc(/C=C/c2ccccc2)n1CCCO	-9	1	-2	3
CCOC(=O)C1CCN(c2cc3c(cc2NC(=O)c2cc(OC)ccc2Br)n(C)c(=O)n3C)CC1	1	-6	72*	0
CCn1c(SCC(=O)c2ccc3c(c2)OCCO3)nnc1-c1ccco1	1	0	9	-1
CCOC(=O)c1cn[nH]c1NC(=S)Nc1ccc(Cl)cc1	.	1	94*	.

Screening data as filed in PubChem.
